Molecules are shown by their SMILES. Calls of active or inactive are those of the source. The calls were made as follows: active = hit-call score of the fitted dose curve at least 0.9, where 1 is the maximum; inactive = score below 0.9.

The test deals with Heat shock factor protein 1 (Homo sapiens) (UniProt Q00613). Briefly: ATG_HSE_CIS: Attagene CIS-FACTORIAL HepG2 Assay for human Heat Shock Transcription Factor 1 (HSE) (AID 2282953). Conditions: HepG2 HSE cis-reporter, Attagene RNA transcription; actives raise or lower the signal. The method in brief: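 Endogenous transcription factor activity captured via cis-promoter reporter units transfected into HepG2; treatment lasted 24 h. Fluorescence intensity of reporter fragments analysed with bidirectional curve fitting, DMSO baseline.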
Sequence of Heat shock factor protein 1 (Homo sapiens) (Q00613 whole entry, looked up, the tested form may be a part): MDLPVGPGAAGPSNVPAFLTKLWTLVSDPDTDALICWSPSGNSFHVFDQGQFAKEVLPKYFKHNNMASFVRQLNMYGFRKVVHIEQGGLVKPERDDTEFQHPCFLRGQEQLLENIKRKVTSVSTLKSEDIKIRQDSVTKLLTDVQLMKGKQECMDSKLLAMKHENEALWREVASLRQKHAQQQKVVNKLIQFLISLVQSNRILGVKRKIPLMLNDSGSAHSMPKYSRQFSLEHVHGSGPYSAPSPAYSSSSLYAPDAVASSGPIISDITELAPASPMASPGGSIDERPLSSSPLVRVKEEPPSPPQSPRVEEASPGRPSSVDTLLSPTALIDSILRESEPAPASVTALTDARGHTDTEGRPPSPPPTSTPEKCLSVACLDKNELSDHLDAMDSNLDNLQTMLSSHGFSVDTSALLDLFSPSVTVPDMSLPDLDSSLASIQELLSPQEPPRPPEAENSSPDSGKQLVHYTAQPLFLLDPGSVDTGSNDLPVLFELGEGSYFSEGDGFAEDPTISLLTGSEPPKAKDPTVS
As to `[Cl][Nd]([Cl])[Cl]`, the outcome was inactive.

Regarding `CC/C=C\C/C=C\C/C=C\CCCCCCCC(=O)O`, the AC50 is 188 µM (active).

For the compound `CCOC(=O)CC`, the result was inactive.

`Nc1ccc(-c2ccc(F)cc2)cc1`: the call was inactive.

In the case of `CC(=O)Oc1ccc(C(C)=O)cc1`, the result was inactive.

Take `C=C(C)C(=O)OCC(C)C`: the outcome was inactive.

Consider `O=C(Nc1ccccc1)c1ccccc1O`, for which the call was inactive.

Turning to `CC(C)c1ccc(C#N)cc1`, the compound was classed as inactive.

`O=C1OC(=O)c2cc(Oc3ccc4c(c3)C(=O)OC4=O)ccc21`: the outcome was inactive.

Consider `COc1cc(C)ccc1C(C)C`, for which the call was inactive.

`Cc1cccc(N)n1`: the result was inactive.

Take `O=S(=O)(O)CC(O)CCl` (stereo not given): the compound was called inactive.

In the case of `COc1ccc([C@@H]2CC(=O)c3c(O)cc(O[C@@H]4O[C@H](CO[C@@H]5O[C@@H](C)[C@H](O)[C@@H](O)[C@H]5O)[C@@H](O)[C@H](O)[C@H]4O)cc3O2)cc1OC`, the call was inactive.

As to `c1cc(N(CC2CO2)CC2CO2)ccc1OCC1CO1` (stereo not given), the AC50 was 152 µM (active).

Turning to `CCCCC(CC)CCC(CC(C)C)OS(=O)(=O)O` (stereo not given), the compound was called inactive.

With `[Cl][Bi]([Cl])([c]1ccccc1)([c]1ccccc1)[c]1ccccc1`, the AC50 is 5.52 µM (active).

On to `O=C(O)C(c1ccc(Cl)cc1)c1ccc(Cl)cc1`, for which the call was inactive.

Turning to `CC1=Nc2ccc3ccccc3c2C1(C)C`, the AC50 is 147 µM (active).

As to `O=c1c2ccccc2nnn1CCl`, the result was inactive.

In the case of `CN(C)c1ccc(N=Nc2ccccc2C(=O)O)cc1`, the AC50 is 56.5 µM (active).

As for `S=C(NC1CCCCC1)NC1CCCCC1`, the compound was classed as inactive.

Regarding `COc1cc(NC(=O)CC(C)=O)c(OC)cc1Cl`, the call was inactive.

As for `O=C(/C=C/C=C/c1ccc2c(c1)OCO2)N1CCCCC1`, the AC50 is 159 µM (active).

Turning to `CC(C)COC(=O)C=Cc1ccccc1`, the call was inactive.

With `CCN(CCO)c1cccc(C)c1`, the outcome was inactive.

With `C=C[Si](OC(C)=O)(OC(C)=O)OC(C)=O`, the call was inactive.

With `CCCC(=O)OCc1ccccc1`, the compound was classed as inactive.

As for `O=C(Cl)c1cc(C(=O)Cl)cc(C(=O)Cl)c1`, the AC50 was 100 µM (active).

For `Nc1cccc(C(F)(F)F)c1`, the compound was classed as inactive.

With `Cc1ccc(N/N=c2\c(=O)cc/c(=N/Nc3ccc(S(=O)(=O)O)cc3)c2=O)c(C)c1`, the compound was called inactive.

For the compound `Cc1cc(C)c(C)cc1C`, the result was inactive.

As to `CCC(Cc1ccccc1)(C(=O)c1ccc(N2CCOCC2)cc1)N(C)C` (stereo not given), the AC50 is 65.9 µM (active).

On to `CC(C)CC(O)Cc1ccccc1` (stereo not given), for which the compound was classed as inactive.

Regarding `C=C(C)C(=O)OCCOc1ccccc1`, the compound was classed as inactive.

Regarding `CCCOCCOCCOCCO`, the result was inactive.

In general, AC50 refers to the concentration at which the activity in the assay is half-maximal.
